The text below walks through data of PubChem BioAssay (NCI).

The panel holds about 79,000 compounds, 15% with a hit somewhere; the sample as a whole holds those more often. Values without a mark were called inactive. The source made the active and inactive calls. Cut-off read from the data, not from the text of the source: active = growth inhibition above about 70%; inactive = the rest.

The nature of assay [1]: NCI Yeast Anticancer Drug Screen. Data for the rad50 strain (AID 155).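 Note: 0% = growth of vehicle-only cultures of the same strain.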 Conditions: S. cerevisiae rad50 strain growth inhibition; at 50.0 µM; stronger effect = higher value. Summed up:
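Relative growth inhibition (compound vs vehicle) was measured in yeast with a defined repair-gene alteration.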

Assay [2] can be described thus: NCI Yeast Anticancer Drug Screen. Data for the mec2-1 strain (AID 157). Conditions: S. cerevisiae mec2-1 strain, at 50.0 µM, stronger effect = higher value. Summed up: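 Mutant yeast (mec2-1) grown with compound; growth inhibition relative to vehicle control reported.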
Assay [3] can be described thus: NCI Yeast Anticancer Drug Screen. Data for the sgs1 mgt1 strain (AID 161).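 Note: 0% = growth of cultures given vehicle only.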 The conditions noted are these: S. cerevisiae sgs1 mgt1 strain, at 50.0 µM, stronger effect = higher value. Summed up:
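This yeast growth screen uses a strain with defined DNA-repair lesions; compound-treated growth is compared with vehicle-treated growth.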

Assay [4] is described as follows: NCI Yeast Anticancer Drug Screen. Data for the cln2 rad14 strain (AID 165).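 Note: 0% = growth equal to vehicle treated cultures.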 The conditions noted are these: S. cerevisiae cln2 rad14 strain, at 50.0 µM, stronger effect = higher value. Summed up: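 Readout is yeast growth inhibition versus vehicle-treated controls, using a strain with cln2 and rad14 alterations exposed to compound.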
Assay [5] is described as follows: NCI Yeast Anticancer Drug Screen. Data for the bub3 strain (AID 167). Conditions: S. cerevisiae bub3 mutant strain, at 50.0 µM, stronger effect = higher value. Put shortly: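 Screening used yeast with an engineered genetic alteration affecting cell cycle control. Compound-exposed cultures were compared with vehicle cultures, and reduced growth was taken as inhibition.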
Assay [6] in a line: NCI Yeast Anticancer Drug Screen. Data for the mlh1 rad18 strain (AID 175). Conditions: S. cerevisiae mlh1 rad18 strain growth inhibition; at 50.0 µM; stronger effect = higher value. Summed up:
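Genetically defined yeast (DNA repair-deficient) exposed to compounds; growth inhibition determined relative to vehicle.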

Turning to `Cc1ccc(S(=O)(=O)N2CCC2c2ccccc2)cc1` (centres undefined), the growth inhibition in assay [1] was 4.55%; in assay [2] it was -3.8%; in assay [3], -17.9%; in assay [4] it was -3.85%; in assay [5], -17.9%; in assay [6], -24.9%.

In the case of `OCC1NCCC(O)C1OC1OC(CO)C(O)C(O)C1O` (centres undefined), the growth inhibition in assay [1] is 5.25%; in assay [2], -22.1%; in assay [3], -0.65%; in assay [4], -2.75%; in assay [5], -5.7%; in assay [6] it was -18.6%.

Take `O=C(NCCCc1ccccc1)Nc1ccccc1`: the growth inhibition is 16.4% in assay [1]; -0.65% in assay [2]; -8.05% in assay [3]; -10.4% in assay [4]; -1.35% in assay [5]; 3.45% in assay [6].

Regarding `CCC(=O)OCC(OC(=O)CC)c1ccccc1` (centres undefined), the growth inhibition in assay [1] is 3.75%; in assay [2], -22.6%; in assay [3] it was -16.1%; in assay [4], 2.05%; in assay [5], 3.75%; in assay [6], 8.2%.

In the case of `CCOC(=O)/C=C1\CONC(c2ccc(OC)cc2)=N1`, the growth inhibition is -9.1% in assay [1]; -5.3% in assay [2]; -12.4% in assay [3]; -19.2% in assay [4]; 3.4% in assay [5]; 2% in assay [6].

Take `S=C(Nc1ccccc1)N1CCN(c2ccccc2Cl)CC1`: the growth inhibition was 10.7% in assay [1]; -1.65% in assay [2]; 8.25% in assay [3]; -33.9% in assay [4]; -2.15% in assay [5]; 13.1% in assay [6].

On to `NC(=O)C1C(=O)c2cccc3c2C1CCCC3` (centres undefined), for which the growth inhibition in assay [1] was -11%; in assay [2], 9.85%; in assay [3], -5.6%; in assay [4], -31%; in assay [5] it was -11%; in assay [6], 20.7%.

With `C=C1C(=O)OC2CC(C)C3CC(OCCCl)OC(OCCCl)C3(C)CC12` (centres undefined), the growth inhibition in assay [1] is 13.8%; in assay [2] it was 7.65%; in assay [3] it was -3.05%; in assay [4], 7.25%; in assay [5], 5.65%; in assay [6] it was -6.2%.

In the case of `COc1ccc(/C=C2/SC(=S)NC2=O)cc1S(=O)(=O)O`, the growth inhibition was 2.25% in assay [1]; -6.15% in assay [2]; 8.65% in assay [3]; -10.8% in assay [4]; 9.95% in assay [5]; -1.15% in assay [6].

With `CCOC1C=CCCC1` (centres undefined), the growth inhibition in assay [1] was -1.75%; in assay [2] it was 23.6%; in assay [3] it was -6.35%; in assay [4], 9.4%; in assay [5], 14.8%; in assay [6] it was -14%.

With `CC/C(=C\c1ccc(Cl)cc1)c1ccncc1`, the growth inhibition was 99.2% (active) in assay [1]; 99.5% (active) in assay [2]; 99.1% (active) in assay [3]; 99% (active) in assay [4]; 99.2% (active) in assay [5]; 99.2% (active) in assay [6].

Consider `Cc1c(C(=O)O)c2cc3ccccc3cc2c(=O)n1C`, for which the growth inhibition was -22.1% in assay [1]; -34.6% in assay [2]; -10.1% in assay [3]; -40.6% in assay [4]; -23.9% in assay [5]; -35% in assay [6].

For the compound `CC(=O)OC1OC(c2ccoc2)C[C@@]12C1CCC3O[C@]3(C)[C@]1(C)C[C@H](OC(C)=O)[C@H]2C` (some centres undefined), the growth inhibition in assay [1] is -0.5%; in assay [2] it was -14.5%; in assay [3], -41.5%; in assay [4] it was -13.6%; in assay [5], -32.1%; in assay [6], -13.2%.

Turning to `COc1ccc(C(O)C(NCc2ccccc2)c2ccccc2)cc1` (centres undefined), the growth inhibition in assay [1] was 7.75%; in assay [2] it was -7.3%; in assay [3], 13.2%; in assay [4], 11.8%; in assay [5] it was 2.55%; in assay [6] it was 23.9%.

Consider `NNC(=O)N/N=C/c1cccc(O)c1`, for which the growth inhibition is -11.7% in assay [1]; -2.35% in assay [2]; -21.4% in assay [3]; -12.1% in assay [4]; 1.1% in assay [5]; -19.4% in assay [6].

Turning to `Cc1cccnc1C`, the growth inhibition was 16.9% in assay [1]; -7.25% in assay [2]; -16.2% in assay [3]; 24.4% in assay [4]; 14.4% in assay [5]; 7.85% in assay [6].

Consider `N[C@@H](CSSc1ccccc1C(=O)O)C(=O)O`, for which the growth inhibition in assay [1] is -32.9%; in assay [2], -7.25%; in assay [3], -14.4%; in assay [4], 1.85%; in assay [5] it was 0.8%; in assay [6], -10.3%.

`CC(=O)Nc1c(Nc2ccccc2)[nH]c(C)nc1=S`: the growth inhibition in assay [1] is -5.55%; in assay [2], -9.35%; in assay [3], -0.25%; in assay [4], -17.4%; in assay [5], -3.1%; in assay [6] it was -9.8%.

As for `Cn1ncc2c(NCc3ccccc3)nc(Cl)nc21`, the growth inhibition in assay [1] was 6.5%; in assay [2] it was -11.2%; in assay [3] it was 16.4%; in assay [4], -9.9%; in assay [5], 5.85%; in assay [6], 12.9%.

In the case of `C=CCSCC1Nc2cc(Cl)c(S(N)(=O)=O)cc2S(=O)(=O)N1C` (centres undefined), the growth inhibition in assay [1] was 22.8%; in assay [2] it was 12.8%; in assay [3] it was 8.05%; in assay [4], 20.1%; in assay [5], -3.75%; in assay [6] it was 2.25%.

Turning to `O=C(Nc1ccc(Br)cc1)OCC1CC2C=CC1C2` (centres undefined), the growth inhibition in assay [1] was 43.5%; in assay [2], 70.8% (active); in assay [3], 79.9% (active); in assay [4], 42%; in assay [5] it was 33.9%; in assay [6] it was 47.4%.

Regarding `COc1ccc2nc3cc(Cl)ccc3c(Sc3ccc(NC(C)=O)cc3)c2c1`, the growth inhibition in assay [1] was 22.1%; in assay [2], -5%; in assay [3], -2.5%; in assay [4], 11.3%; in assay [5], 11.3%; in assay [6], 9.1%.

As to `CCOC(=O)Cn1c(=O)[nH]c(=O)c2[nH]cnc21`, the growth inhibition in assay [1] is 9.85%; in assay [2], -5.35%; in assay [3] it was -1.3%; in assay [4] it was 9.35%; in assay [5], 13.3%; in assay [6], 23.8%.

Turning to `Cc1cc(=O)[nH]c(/N=C(\N)Nc2ccc(Br)c(C(F)(F)F)c2)n1`, the growth inhibition is 10.1% in assay [1]; 2.85% in assay [2]; -3.8% in assay [3]; 6.55% in assay [4]; -1.5% in assay [5]; 2.9% in assay [6].

`O=C1CSC(c2cccnc2)N1CCN1C(=O)CSC1c1cccnc1` (centres undefined): the growth inhibition is 3.75% in assay [1]; 4.15% in assay [2]; -11.5% in assay [3]; -2.4% in assay [4]; -1.6% in assay [5]; 19.4% in assay [6].

Turning to `COc1ccc2nc(N/N=C/C(C)=N/Nc3cc(C)c4cc(OC)ccc4n3)cc(C)c2c1`, the growth inhibition in assay [1] was -3%; in assay [2], 4.8%; in assay [3] it was -2%; in assay [4] it was 3.4%; in assay [5], 0.15%; in assay [6] it was -23.2%.

Regarding `CC1c2nc(N)nc(N)c2CN1C(=O)c1ccccc1` (centres undefined), the growth inhibition in assay [1] is 3.25%; in assay [2] it was -5.7%; in assay [3], -18.9%; in assay [4], -13.6%; in assay [5], -8.85%; in assay [6], -0.85%.

On to `Cc1ccc(O)c(C2C=CCC2)c1` (centres undefined), for which the growth inhibition in assay [1] is 8.6%; in assay [2], -7.25%; in assay [3] it was 22.8%; in assay [4] it was 7.5%; in assay [5] it was -1.35%; in assay [6] it was 4.2%.

For the compound `O=C(Nc1ccc(Cl)cc1)Nc1nnc2nc(CC(=O)c3ccc4ccccc4c3)c(=O)[nH]n12`, the growth inhibition was 12.9% in assay [1]; 9.45% in assay [2]; 2.2% in assay [3]; -16.3% in assay [4]; 21.8% in assay [5]; 1.3% in assay [6].

`O=c1[nH]c2ccccc2[nH]1`: the growth inhibition in assay [1] was -18.8%; in assay [2], -14.9%; in assay [3] it was -7.6%; in assay [4], -28%; in assay [5], -13.2%; in assay [6], -14.4%.

As for `CC(C)NC(=O)/C=C/C(=O)O`, the growth inhibition was -16.1% in assay [1]; -20.4% in assay [2]; -41.2% in assay [3]; -7.4% in assay [4]; -11.2% in assay [5]; -9.1% in assay [6].

For `Nc1c(Cl)cccc1C(=O)c1ccccc1C(=O)O`, the growth inhibition is -9.8% in assay [1]; 4.8% in assay [2]; 5.4% in assay [3]; -14.8% in assay [4]; 1% in assay [5]; -3.15% in assay [6].

As to `O=C(Nc1cccc(O)c1)c1ccc([N+](=O)[O-])cc1`, the growth inhibition in assay [1] is 1.5%; in assay [2], 18.6%; in assay [3], 14.4%; in assay [4] it was -15.3%; in assay [5], 19.7%; in assay [6], 23.4%.

For the compound `CC(=O)Nc1ccc(N(C)C)c(C)c1`, the growth inhibition in assay [1] was -6.65%; in assay [2] it was -7.55%; in assay [3], -1.85%; in assay [4], -7.75%; in assay [5] it was 12.9%; in assay [6], -10.2%.

As for `CC(=O)OC(NC(=O)c1cc(C)cc(C)c1)c1ccncc1` (centres undefined), the growth inhibition in assay [1] is -2.05%; in assay [2], -3.05%; in assay [3], -0.75%; in assay [4], -8.1%; in assay [5], 4.6%; in assay [6], 1.25%.

In the case of `O=C(Nc1ccccc1)C1CC=C2CCC3OC(=O)C1C23` (centres undefined), the growth inhibition is -11.4% in assay [1]; -16.7% in assay [2]; -23.4% in assay [3]; -16% in assay [4]; -14.7% in assay [5]; -18.1% in assay [6].

With `COc1ccc(/C=C2\C(=O)N(C(=O)c3ccc(NC(C)=O)cc3)N=C2C)cc1`, the growth inhibition in assay [1] was -27.6%; in assay [2], -36.2%; in assay [3] it was -39.2%; in assay [4], -0.3%; in assay [5], -20.9%; in assay [6], -41.2%.

`CC1OC2(CC(OCc3ccccc3)C1OCc1ccccc1)OCCO2` (centres undefined): the growth inhibition in assay [1] is -10.9%; in assay [2] it was -3.85%; in assay [3], -8.7%; in assay [4] it was -4.8%; in assay [5], 21.6%; in assay [6], -31.9%.

For `CC(=O)OCCS(=O)Cc1ccccc1` (centres undefined), the growth inhibition is -36.9% in assay [1]; -16.5% in assay [2]; -9.05% in assay [3]; -41.4% in assay [4]; 3.6% in assay [5]; 3.15% in assay [6].
